# Experimental data from the supplement of paper PMC4723716.
# System: Plasmodium falciparum NF54 gametocytes
# Assay: viability index relative to DMSO control (fraction); higher = less gametocyte killing
# Conditions: 12.5 µM, incubation time: 72 h
# Method in brief: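 The viability index was calculated as the gametocyte particle count over the plate mean of solvent-only wells. For this, P. falciparum NF54 gametocytes of every stage (I–V) were held with compound at 12.5 µM for 72 hr at 37°C under low oxygen in 384-well plates. MitoTracker Red CMXRos staining for 20 min was followed by transfer of 5 µl into 40 µl of 500 nM dye in serum-free medium, with three fields imaged after 30 min.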
# [1] = gametocyte stage: Stage I viability index
# [2] = gametocyte stage: Stage II viability index
# [3] = gametocyte stage: Stage III viability index
# [4] = gametocyte stage: Stage IV viability index
# [5] = gametocyte stage: Stage V viability index
Compound,viability index [1],viability index [2],viability index [3],viability index [4],viability index [5]
CN1CCN(c2nc(Nc3ccc(O)cc3)nc3ccccc23)CC1,0.0262,0.247,0.796,0.927,0.74
O=C(NCC(c1ccsc1)N1CCCCCC1)c1ccc(C(F)(F)F)cc1 (stereo not given),0.653,0.881,0.843,0.9,0.725
COc1cc(OC)cc(N2C(=O)N(Cc3ccc(C(C)(C)C)cc3)c3ccccc3S2(=O)=O)c1,1.04,0.96,1,0.785,0.662
Oc1ccc(Cl)cc1CNc1nc2ccccc2[nH]1,0.0751,0.545,0.822,0.891,0.736
Cc1ccc(-c2nc3ccccc3o2)cc1NCc1cc(Cc2ccccc2)ccc1O,0.0201,0.0666,0.389,0.513,0.792
CCN(CC)CCNc1ncnc2c1[nH]c1ccc(Br)cc12,0.0398,0.36,0.635,0.641,0.396
CN(C)c1ccc(C(O)(c2ccc(N(C)C)cc2)c2ccc(N(C)C)cc2)cc1,0.157,0.0203,0.0948,0.0608,0.11
CCN(Cc1ccccc1)C1CCN(Cc2cc(Br)ccc2O)CC1,0.0376,0.132,0.573,0.617,0.659
COc1cc(-c2nc(-c3ccc(Sc4ccccc4)cc3)c(-c3ccccc3)[nH]2)cc(OC)c1O,0.0507,0.0441,0.0529,0.0222,0.0779
Clc1cc(Br)ccc1-c1ccc(CNCC2CCNCC2)o1,0.0166,0.0135,0.0099,0.0152,0.033
CC(C)(C)C(=O)Nc1ccc(C(=O)Nc2cccc(-c3nc4ccccc4[nH]3)c2)cc1,0.111,0.592,0.694,0.833,0.604
C=CCc1c(C)nc2ccccc2c1O,0.92,0.671,0.798,0.793,1.05
CSc1ccccc1C(=O)Nc1nc(-c2ccccn2)cs1,0.242,0.181,0.321,0.362,0.132
CCC(=O)Nc1nnc(Cc2ccc(OC)c(OC)c2)s1,1.02,0.965,0.901,1.08,1.38
O=C(NC(c1ccccc1)c1ccc2cccnc2c1O)c1ccccc1 (stereo not given),0.00552,0.029,0.0453,0.103,0.0769
Oc1ccccc1CNCC12CC3CC(CC(C3)C1)C2,0.274,0.297,0.638,0.818,0.769
CN1C=C(c2ccc3ccccc3n2)C(c2c[nH]c3ccccc23)c2ccccc21 (stereo not given),0.178,0.0874,0.273,0.294,0.351
COc1ccc(C(=O)NC(c2ccc(Cl)cc2Cl)c2cc(Cl)c3cccnc3c2O)cc1 (stereo not given),0.0262,0.0341,0.0814,0.136,0.0779
Cc1ccc(Cn2c(N3CCC(C(=O)NCc4cccs4)CC3)nc3ccccc32)cc1,0.593,0.289,0.545,0.544,0.308
CN(C)CCNc1cc(-c2ccccc2)nc2ccccc12,0.685,0.795,0.924,0.883,0.727
CCOc1ccc(Nc2c3ccccc3nc3ccccc23)cc1,0.0245,0.165,0.444,0.351,0.584
COc1ccccc1CNC(=O)CCn1c(=O)[nH]c2ccccc2c1=O,0.867,0.898,0.912,0.951,0.912
O=c1cc(NC2CCN(CCCc3ccccc3)CC2)c2cc(Cl)ccc2o1,0.028,0.408,0.815,0.848,0.675
OC1CCCCC1C1(NC(=S)Nc2ccccc2)CCCCC1 (stereo not given),0.24,0.184,0.0868,0.108,0.247
COCCNCC(O)Cn1c2ccc(Cl)cc2c2cc(Cl)ccc21 (stereo not given),0.105,0.0937,0.407,0.511,0.429
